An excerpt weighted towards active compounds, which were near 19% of everything screened.
SARS PLP yeast = qHTS of Yeast-based Assay for SARS-CoV PLP. S. cerevisiae expressing SARS-CoV PLpro, growth rescue. Potency, µM (titrated, usually from 32.9 µM), actives largely listed as activators. 330,000 tested, 0.19% active. AID 485353, 2010; calls by dose curve; also: nearly all actives have a fitted effect of over 55% in size
AMA1-RON2 inh = qHTS for Inhibitors of AMA1-RON; Towards Development of Antimalarial Drug Lead: Primary Screen. Plasmodium falciparum AMA1 (3D7) - RON2 peptide interaction. AlphaScreen AMA1-biotinylated RON2 peptide binding. Potency, µM (highest dose often 58.2 µM), actives largely listed as inhibitors. 360,000 tested, 0.2% active. AID 720542, 2013; also: nearly all actives have a fitted effect of over 45% in size
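AMA1 (3D7) with his tag at 25 nM final met compounds first, then biotinylated RON2 peptide at 25 nM; detection used donor plus acceptor beads, 10 µg/mL apiece, read by AlphaScreen after 30 min at room temperature.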
Pf growth 48h = Primary qHTS for delayed death inhibitors of the malarial parasite plastid, 48 hour incubation | 310,000 tested, 5.9% active | AID 504832, 2011 | P. falciparum luciferase growth in erythrocytes, 48 h | Potency, µM (top dose mostly 28.7 µM), usual class: inhibitors
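Compounds are pin-transferred into medium, infected erythrocytes (2% hematocrit, 0.1% parasitemia final) are added, and plates sit one parasite generation at 37 C in 5% CO2. Detection reagent is then added and luminescence measured.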
Shiga inhibitor = A qHTS for Small Molecule Inhibitors of Shiga Toxin | Vero cells, Shiga toxin protein synthesis inhibition reporter | inhibition, % at 38.7 µM | 290,000 tested, 9.2% active | AID 2315, 2010; in the data active = inhibition mostly above about 28%, no sharp cut-off; inactive = mostly below about 43%
Pf growth 96h = Primary qHTS for delayed death inhibitors of the malarial parasite plastid, 96 hour incubation. P. falciparum luciferase reporter growth, 96 h. 320,000 tested, 6.9% active. Potency, µM (series often up to 28.7 µM), actives largely listed as inhibitors
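Compounds incubated with erythrocytes infected by luciferase-expressing P. falciparum (2% hematocrit, 0.05% parasitemia final) for 96 hours, 37 C in 5% CO2. Growth inhibition scored as decreased luciferase luminescence.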
CHX counter = Cycloheximide Counterscreen for Small Molecule Inhibitors of Shiga Toxin | AID 2314, 2010 | max response, % | 300,000 tested, 12% active | cell reporter, cycloheximide protein synthesis inhibition counterscreen; in the data active = max response mostly above about 13%, no sharp cut-off; inactive = mostly below about 14%; also: read at 38.3 µM for the half of the compounds with a filed dose
Hits are given with their value; – = inactive; ? = inconclusive; · = not tested or not shown. Unless noted, calls follow the shape of the dose curve; as a rule, active = well fitted curve in the direction sought with a large enough effect; inconclusive = small, poorly fitted or top-dose-only effect, or another doubt; inactive = no such curve, though single readings can be large; an effect the other way counts as inactive or inconclusive.

SMILES	SARS PLP yeast	AMA1-RON2 inh	Pf growth 48h	Shiga inhibitor	Pf growth 96h	CHX counter
CCN(CC)CCOc1ccc(/C(=C(\Cl)c2ccccc2)c2ccccc2)cc1	·	?	2.08µM	·	2.33µM	·
CC1OC(Nc2cccc3ccccc23)C(O)C(O)C1O (centres undefined)	–	–	·	–	–	–
O=S(=O)(Nc1ccc(-c2ccc3nncn3n2)cc1)c1cccc(F)c1	–	–	–	·	–	·
CCOC(=O)N1CCN(C(=O)/C(=C/c2ccc(Br)cc2)NC(=O)c2ccc(OC)cc2)CC1	–	–	?	–	?	–
CCOC(=O)C1(Cc2ccccc2)CCCN(Cc2ccncc2)C1 (centres undefined)	–	–	9.3µM	–	–	–
O=[N+]([O-])O[C@H]1CO[C@H]2[C@@H]1OC[C@H]2O	·	·	–	–	–	–
O=C(CN1CCCCC1)Nc1cccc(Br)c1	–	–	–	–	?	15
CCOC(=O)CNC(=O)c1cc(-c2ccc3c(c2)OCCO3)oc1C	–	–	–	63	–	44
O=C(CN(C(=O)CCC(=O)Nc1ccccn1)c1ccc2c(c1)OCCO2)NCCc1ccccc1	–	–	–	–	–	12
O=C(CCNC(=O)c1ccc(Cl)cc1)NCc1ccco1	–	–	·	·	·	·
COc1cc(C2Nc3ccc4ncccc4c3C3=C2C(=O)CCC3)cc(OC)c1OC (centres undefined)	–	–	?	–	–	–
COc1ccc(C2=NN(C(=O)CSc3nc4ccccc4s3)C(c3ccc(F)cc3)C2)cc1 (centres undefined)	–	–	?	–	?	–
CC(O)CN(C)C (centres undefined)	·	·	–	·	–	·
CCOc1cc(C(=O)OC(C(=O)NC(=O)NC)c2ccccc2)ccc1OCC(=O)N1CCOCC1 (centres undefined)	–	–	·	·	·	·
C/C(=N/NC(=O)c1cc(C)[nH]n1)c1ccco1	–	–	–	41.7	–	26.6
CC(=O)N1N=C(c2cccc(Cl)c2)OC1c1cccc([N+](=O)[O-])c1 (centres undefined)	–	–	?	–	?	–
CCN1CCN(C(=O)CN(C)S(=O)(=O)c2ccc(OC)c(C)c2)CC1	–	–	·	–	–	–
O=C(C1CC(c2ccc(F)cc2)=NO1)N1CCN(c2ccccc2)CC1 (centres undefined)	–	–	·	–	?	–
CSc1ccccc1-c1nnc(-c2ccc(C)cc2)o1	–	–	–	143	–	39
CCOC(=O)C1(C)CCCN1C(=O)c1ccc(Cl)nc1 (centres undefined)	·	–	·	·	·	·
C[C@@H]1CN([C@H](C)CO)C(=O)c2cc(Br)cnc2O[C@@H]1CN(C)C(=O)CC1CC1	·	–	·	·	·	·
O=C(CCCCn1c(=O)c2ccccc2n(Cc2ccc(F)cc2)c1=O)NCc1ccco1	–	–	?	–	3.3µM	–
O=C(CCCN1C(=O)C2CCCCN2C1=O)N1CCN(c2ccc([N+](=O)[O-])cc2)CC1 (centres undefined)	–	–	–	–	?	–
CCCCCCSc1ccc(-c2nc3ccc(C)cn3c2NCc2ccccc2)cc1	–	–	?	·	?	·
OCC1(Cc2ccc(Cl)cc2)CCN(CCCc2ccccc2)CC1	–	–	?	–	–	–
SMILES	SARS PLP yeast	AMA1-RON2 inh	Pf growth 48h	Shiga inhibitor	Pf growth 96h	CHX counter
CCCCCOCC1CC(C/C(C)=N/Nc2nc(-c3ccccc3)cs2)C(=O)O1 (centres undefined)	–	–	?	69.2	–	27.0
Cc1cc2oc(=O)cc(Cn3nnc(-c4ccc(Cl)cc4)n3)c2cc1C(C)C	–	·	11.7µM	–	?	–
CC(=O)Oc1ccc(/C=C2/CCc3ccccc3C2=O)cc1	–	–	–	–	–	16
CCOC(=O)Nc1ccc2c(c1)N(C(=O)CN(C)C)c1ccccc1CC2	–	–	–	–	10.4µM	–
CN(Cc1cnccn1)C(=O)C1CCC(=O)N(CCc2ccccc2)C1 (centres undefined)	–	–	–	–	?	–
COCOCCn1cc(CN2CCS(=O)(=O)N(Cc3ccc(-c4ccncc4)cc3)C(CC(C)C)C2=O)nn1 (centres undefined)	·	–	·	·	·	·
Cc1c(C(=O)N2CCCCC2)oc2ccccc12	–	–	·	·	·	·
COc1ccc(C(=O)c2c(C)c3cc(C)ccc3n2CC(O)CN2CCOCC2)cc1 (centres undefined)	–	–	?	–	12µM	–
CCN1CCC(NC(=O)Nc2ccccc2C(=O)OC)CC1	–	–	–	–	?	–
O=c1cc(O)c2c(=O)n(-c3ccccc3)c3ccccc3c2o1	–	–	–	–	12µM	–
CCCCN(C(=O)c1cccc(-n2cnnn2)c1)c1c(N)n(CCCC)c(=O)[nH]c1=O	·	–	·	·	·	·
O=C(/C=C/c1ccc(F)cc1)N1CCN(Cc2ccccc2)CC1	·	–	·	·	·	·
CC(=O)Nc1cccc(/C(C)=N/NC(=O)c2ccc(Cl)cc2Cl)c1	–	–	–	–	–	–
CCCCOc1ccc(C(=S)N2CCC(C(N)=O)CC2)cc1	–	–	–	105	–	38
CN1CC=C(/C=C/c2ccc(-c3ccccc3)cc2)CC1	–	–	?	84.4	13.1µM	42.9
O=C(CNc1ccccc1)N/N=C/c1ccc2c(c1)OCCO2	–	–	–	47.5	–	34.1
c1ccc(CSCc2nc3ccccc3[nH]2)cc1	–	–	–	73.9	–	62.2
O=C(Nc1nnc(S(=O)(=O)N2CCCCCC2)s1)c1ccc(Cl)cc1	–	–	–	–	?	–
c1ccc(CN2CCN(c3nc(-c4ccccn4)nc4ccccc34)CC2)cc1	–	–	1.7µM	–	–	–
O=C(c1ncc[nH]1)c1cccs1	–	–	–	–	–	28.8
CCOc1ccc(NC(=O)CCc2nnc3ccc(N4CCC5(CC4)OCCO5)nn23)cc1	–	–	–	–	–	–
Cc1sc2ncn(CC(=O)N3CCOCC3)c(=O)c2c1-c1ccccc1	–	–	–	–	–	–
CNc1ccccc(C(=O)/C=C/c2ccccc2OC)c1=O	–	–	?	55	?	31
C/C(=N\NC(=O)C1CC1)c1ccc(Cl)cc1	–	–	?	–	5.2µM	–
CCC(C)c1ccccc1NC(=O)COC(=O)C1=COCCO1 (centres undefined)	–	–	–	–	–	–
CC(=O)c1cccc(NC(=O)C2CCCC2)c1	–	–	–	–	–	–
CCOc1ccc(S(=O)(=O)N(CC)CC)cc1NC(=O)c1ccc(N2CCCC2=O)cc1	–	–	10µM	–	?	–
CCOc1cc(N2CCOCC2)c(OCC)cc1NC(=O)CN1C(=O)NC(C)(c2ccc(OC)cc2)C1=O (centres undefined)	·	–	·	·	·	·
CC(=O)N1CCn2c3ccc(C)cc3c3cccc1c32	–	–	–	47	–	24
COc1ccc(-c2csc(NC(=O)Cc3cc(OC)c(OC)c(OC)c3)n2)cc1OC	–	–	?	–	11.7µM	–
